Among the data in the supplement of paper PMC10941209 are cell viability values, retold here.

The test deals with HFF. Kind of test: cell viability relative to DMSO control; higher = less cytotoxic. To be noted: 1 µM; 72 h. As to the method:
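Single-dose cytotoxicity screen of the MMV Pandemic Response Box at 1 uM on human foreskin fibroblasts (HFF), 72 h at 37 C. Viability measured by MTT (OD 550 nm) and normalised to the DMSO control (% survival).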
`CC(C)Oc1cccc(NC(=O)c2ccccc2C(F)(F)F)c1` displayed a cell viability of 70.5%.

For `NC1(C(=O)O)CCP(=O)(O)CC1` (stereo not drawn), the cell viability came out at 63.1%.

Regarding `O=C(NC12CC3CC(CC(C3)C1)C2)c1cc2ccccc2[nH]1`, the cell viability was determined as 83.6%.

With `Nc1c(C(=O)NCc2ccco2)c2nc3ccccc3nc2n1CCN1CCCCC1`, the cell viability amounted to 64.1%.

As to `CCCCc1ccc(C(=O)O)nc1`, the cell viability amounted to 56.4%.

As for `C[N+]1(C)CCCC(OC(=O)C(O)(c2ccccc2)c2ccccc2)C1` (stereo not drawn), the cell viability stood at 69.6%.

The compound `COc1ccccc1CN[C@H]1C2CCN(CC2)[C@H]1C(c1ccccc1)c1ccccc1` gave a cell viability of 58.7%.

For the compound `CCN1CCN(Cc2nc3ccc([N+](=O)[O-])cc3c(=O)n2-c2ccccc2F)CC1`, the cell viability turned out to be 62.2%.

The compound `C[C@H]1CC[C@]2(NC1)O[C@H]1C[C@H]3[C@@H]4CC[C@H]5C[C@@H](O)CC[C@]5(C)[C@H]4CC[C@]3(C)[C@H]1[C@@H]2C` yielded a cell viability of 73.1%.

Regarding `CN1C(=O)C(c2ccccc2)C(=O)N(c2ccccc2)c2cc(C(F)(F)F)ccc21` (stereo not drawn), the cell viability was 66.3%.

`C[C@@]1(O)[C@H](O)[C@@H](CO)O[C@H]1n1ccc2c(N)ncnc21` returned a cell viability of 68.5%.

Compound `COc1cc(C(C)(C)CCCC(C)C)cc(OC)c1OC` displayed a cell viability of 61%.

Take `COC(=O)Nc1nc2ccccc2[nH]1`: the cell viability amounted to 66.4%.
